# Data: the supplement of paper PMC10981050
# “And” between values parts separate entries of the source, which are not always exact repeats. Equal entries are not always repeated. Structures can show the parent of a compound that is named as a salt.
# What was measured:
# Experiment in all cases: cell viability relative to vehicle control; higher = less cytotoxic
# Conditions in all cases: 10 µM
# K562 = system: K562
# Procedure, shortened: (§1)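 CRISPR-edited mutant clones and isogenic wild-type clones from four leukaemia lines were screened against Selleck bioactive, kinase and epigenetic probe libraries, with identity-inconsistent compounds excluded. Each compound was acoustically dispensed at a single 10 µM dose into 384-well plates holding 2000 cells in 50 µL medium per well. After 48 h the supernatant was removed and CellTiter-Glo luminescence was read. Viability was expressed as percent of the on-plate vehicle control and analysed in Genedata Screener.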
# MARIMO = system: MARIMO
# Procedure, shortened: as §1
# MOLM14 = system: MOLM14
# Procedure, shortened: as §1
# OCI-AML2 = system: OCI-AML2
# Procedure, shortened: as §1
Compound,cell viability (K562; SRSF2 genotype: SRSF2 P95H/wt),cell viability (K562; SRSF2 genotype: SRSF2 wt/wt) [%],cell viability (MARIMO; SRSF2 genotype: SRSF2 P95H/wt) [%],cell viability (MARIMO; SRSF2 genotype: SRSF2 wt/wt) [%],cell viability (MOLM14; SRSF2 genotype: SRSF2 P95H/wt) [%],cell viability (MOLM14; SRSF2 genotype: SRSF2 wt/wt) [%],cell viability (OCI-AML2; SRSF2 genotype: P95H/wt) [%],cell viability (OCI-AML2; SRSF2 genotype: wt/wt) [%]
CNC[C@H](O)c1ccc(O)c(O)c1 [Epinephrine bitartrate (Adrenalinium)],97.4% and 94.9%,94,102,108,84.5,97.6,102,112
Cc1cc(Nc2cc(N3CCN(C)CC3)nc(/C=C/c3ccccc3)n2)n[nH]1,19.4% and 23.7%,18.3,36,26.5,2.58,5.88,6.21,14.9
N#CC1(c2ccc(NC(=O)c3cccnc3NCc3ccncc3)cc2)CCCC1 [Apatinib mesylate],79.4% and 87.5%,81.8,77.7,86.2,45.8,42.6,68.4,62.5
OC(c1cc(C(F)(F)F)nc2c(C(F)(F)F)cccc12)C1CCCCN1 (centres undefined) [Mefloquine HCl],0.97% and 1.02%,0.97,0.56,0.87,0.48,0.44,0.35,1.68
C[C@H](CCC(=O)O)[C@H]1CC[C@H]2[C@@H]3[C@H](O)C[C@@H]4C[C@H](O)CC[C@]4(C)[C@H]3CC[C@]12C [Chenodeoxycholic acid],97.4% and 101%,99.7,104,108,100,101,98.4,106
CCCCOc1nc(N)c2c(n1)N(Cc1cccc(CN3CCCC3)c1)CC(=O)N2,86.2% and 92.1%,90,87,91.3,97.2,93.4,97.4,90.6
Oc1cc(O)c2c(c1)OC(c1ccc(O)c(O)c1)C(OC1(c3ccc(O)c(O)c3)Oc3cc(O)cc(O)c3C(O)C1O)C2 (centres undefined) [Proanthocyanidins],102% and 105%,104,107,98.7,89.9,102,92.6,101
O=c1c2ccccc2oc2ccccc12 [Xanthone (Genicide)],102% and 103%,94.9,96.5,102,105,108,93.1,96.4
Cc1nc(Nc2n[nH]c3c2CN(C(=O)N[C@H](CN(C)C)c2ccccc2)C3(C)C)c2sccc2n1,13.2% and 22.6%,14.3,5.65,3.34,0.49,0.42,0.9,10.7
Cc1cc(/C=C2/SC(=S)NC2=O)c(C)n1-c1cccnc1 [Optovin],85.7% and 83.4%,85,92.2,102,89.3,90.5,107,97.2
CC/C=C(\C(=O)N[C@@H]1C(=O)N2C(C(=O)OCOC(=O)C(C)(C)C)=C(COC(N)=O)CS[C@H]12)c1csc(N)n1 [Cefcapene Pivoxil Hydrochloride],101% and 102%,109,93.2,103,97.3,105,114,106
CCOc1nc2cccc(C(=O)O)c2n1Cc1ccc(-c2ccccc2-c2noc(=O)[nH]2)cc1 [Azilsartan (TAK-536)],106% and 104%,97.9,93.5,103,99.2,103,101,101
CC(c1cc2ccccc2s1)N(O)C(N)=O (centres undefined) [Zileuton],101% and 96.3%,99.1,94.3,99.2,98.7,98.1,92.8,97.4
Cc1ccc(C(C)C)cc1O [Carvacrol],100% and 101%,98.7,95.5,99,99,100,92.8,100
Cc1ccc(C(=O)Nc2ccc(Oc3cc4cnn(C)c4cc3-c3cn[nH]c3)c(F)c2)c(=O)n1-c1ccc(F)cc1,82.9% and 87.4%,87.2,88.5,103,8.56,12.4,27.6,31.6
COc1ccc(-n2c(SCCCN3C(=O)c4cccc5cccc(c45)C3=O)nnc2-c2ccncc2)cc1,100% and 88.5%,88.4,101,103,102,101,95.5,100
CN1CCC(=C2c3ccccc3CCc3sccc32)CC1 [Pizotifen malate],89.7% and 97%,95.2,76.9,83.8,76.5,90.1,81.4,83
Cc1ccc(S(=O)(=O)NC(=O)NN2CC3CCCC3C2)cc1 (centres undefined) [Gliclazide (Diamicron)],95.8% and 105%,109,106,111,103,106,113,101
CC(C)(C)NC(=O)N[C@H](C(=O)N1C[C@H]2[C@@H]([C@H]1C(=O)NC(CC1CCC1)C(=O)C(N)=O)C2(C)C)C(C)(C)C (some centres undefined) [Boceprevir],85.6% and 87.6%,84.2,71.3,73.2,91.1,84.3,84,88.9
O=C1C(c2c(O)[nH]c3ccccc23)=Nc2ccccc21 [Indirubin],92.2% and 98.7%,87.3,92.3,87.8,87.5,87.9,91.8,92.9
Oc1ccc2ccccc2c1SSc1c(O)ccc2ccccc12,62.1% and 81.6%,83.9,32.7,29.7,18.9,29.6,31.8,31.2
O=S(=O)(c1ccccc1)N(CC(F)(F)F)c1ccc(C(O)(C(F)(F)F)C(F)(F)F)cc1,74.6% and 72.6%,72.3,67.8,70.4,62.3,65.2,67.5,70.7

Compound,cell viability (K562; SRSF2 genotype: SRSF2 P95H/wt),cell viability (K562; SRSF2 genotype: SRSF2 wt/wt) [%],cell viability (MARIMO; SRSF2 genotype: SRSF2 P95H/wt) [%],cell viability (MARIMO; SRSF2 genotype: SRSF2 wt/wt) [%],cell viability (MOLM14; SRSF2 genotype: SRSF2 P95H/wt) [%],cell viability (MOLM14; SRSF2 genotype: SRSF2 wt/wt) [%],cell viability (OCI-AML2; SRSF2 genotype: P95H/wt) [%],cell viability (OCI-AML2; SRSF2 genotype: wt/wt) [%]
CCCc1cc(C(N)=S)ccn1 [Protionamide (Prothionamide)],99% and 98.7%,101,98.8,102,95.4,102,100,112
Cc1cccc(CC(=O)N2CCc3c2ccc(-c2cn(C)c4ncnc(N)c24)c3F)n1,75.2% and 84.4%,80.4,74.5,72.5,80.8,93.8,69.3,73.8
Clc1ccc(COC(Cn2ccnc2)c2ccc(Cl)cc2Cl)cc1 (centres undefined) [Econazole nitrate (Spectazole)],67.2% and 76.7%,70.1,64.3,71,58.2,73,57.8,52.4
Cn1c(=O)c2[nH]cnc2n(C)c1=O [Aminophylline (Truphylline)],91.1% and 89.1%,89.2,83.4,95.7,86.8,89.8,88.9,102
N#CC(=Cc1ccc(-c2cc(Cl)ccc2Cl)o1)C(=O)Nc1cccc2ncccc12,101% and 104%,91.8,99.1,99.8,116,112,88.3,92
OC1CCC(Nc2ncc3nc(Nc4c(F)cc(F)cc4F)n([C@H]4CCOC4)c3n2)CC1 (some centres undefined) [Tanzisertib(CC-930)],101% and 111%,114,116,103,91.8,109,117,122
CN(C)CCC(c1ccc(Cl)cc1)c1ccccn1 (centres undefined) [Chlorpheniramine Maleate],100% and 106%,98.2,91.4,105,94.7,101,99.4,99.1
CCn1cc(C(=O)O)c(=O)c2cc(F)c(N3CCN(C)CC3)cc21 [Pefloxacin mesylate],97.5% and 101%,96.6,105,100,100,103,109,115
C[C@]1(c2nc3c(C(N)=O)cccc3[nH]2)CCCN1 [ABT-888 (Veliparib)],93.1% and 93%,89.4,91,96.5,82.4,79,70.2,83.5
NC(=O)c1cc(F)cc2c1C(=O)N(C1CCN(C3CCC(F)(F)CC3)CC1)C2,97.3% and 103%,95.7,96.4,106,82.6,97.3,87.5,96.1
COc1ccc(/C=C/c2cc(O)cc(O[C@@H]3O[C@H](CO)[C@@H](O)[C@H](O)[C@H]3O)c2)cc1O [Rhapontin],86.2% and 86.1%,92.3,85.4,99.8,90.7,99.3,89.1,95.5
CN1CC[C@@H](c2c(O)cc(O)c3c(=O)cc(-c4ccccc4Cl)oc23)[C@@H]1CO,5.12% and 15.8%,7.55,7.83,3.59,2.24,0.71,1.64,13.3
C[C@@H]1CC[C@@]2(OC1)O[C@H]1C[C@H]3[C@@H]4CC=C5C[C@@H](O[C@@H]6O[C@H](CO)[C@@H](O[C@@H]7O[C@@H](C)[C@H](O[C@@H]8O[C@@H](C)[C@H](O)[C@@H](O)[C@H]8O)[C@@H](O)[C@H]7O)[C@H](O)[C@H]6O[C@@H]6O[C@@H](C)[C@H](O)[C@@H](O)[C@H]6O)CC[C@]5(C)[C@H]4CC[C@]3(C)[C@@]1(O)[C@@H]2C [Chonglou Saponin VII],0.5% and 0.49%,0.46,0.43,0.55,0.44,0.46,0.37,0.47
CC(=O)Oc1ccccc1C(=O)O [Aspirin (Acetylsalicylic acid)],102% and 101%,94,96.4,95.9,95.7,102,100,96.7
CC1(C)O[C@@H]2C[C@H]3[C@@H]4CCC5=CC(=O)C=C[C@]5(C)[C@H]4[C@@H](O)C[C@]3(C)[C@]2(C(=O)CO)O1 [Desonide],97.9% and 104%,102,102,110,106,100,104,121
COCCOc1cnc2ccn([C@H](C)c3nnc4c(F)cc(-c5cnn(C)c5)cn34)c(=O)c2c1,86.5% and 87.1%,85.7,86.8,94.3,96.7,93.5,82,85.9
COc1cc(C(=O)OCCCCNC(=N)N)cc(OC)c1O [Leonurine],105% and 99%,95.2,98.4,112,95.2,104,94.4,107
CC(C)(C)c1cc(NC(=O)Nc2ccc(-c3cn4c(n3)sc3cc(OCCN5CCOCC5)ccc34)cc2)no1 [Quizartinib (AC220)],105% and 110%,103,80.1,82.9,14.9,9.61,36.9,45.7
O=C(Nc1ncc(SCCN2CCCC2)s1)[C@]1(c2ccc(S(=O)(=O)C3CC3)cc2)C[C@H]1C1CCCCC1,0.72% and 0.66%,0.58,2.32,11.5,0.59,0.51,0.46,0.55
Cc1cc(C2CCCCC2)n(O)c(=O)c1 [Ciclopirox (Penlac)],54.8% and 52%,42.2,14.8,21.8,7.11,2.18,15.5,16.3
NNC(=O)c1ccncc1.Nc1ccc(C(=O)O)c(O)c1 [pasiniazid],109% and 113%,114,106,106,101,108,119,93.9
